Bioassay records from PubChem.
Shown is part of a subset that was picked to be rich in hits.
14-3-3g Raf: modulators of 14-3-3 gamma protein binding, primary screen, biochemical, fluorescence polarization; 14-3-3 protein gamma (Homo sapiens), P61981; FP, 14-3-3gamma / TMR-pS259-Raf peptide binding; inhibition, % at 40 µM; hit rate 0.19% among 160,000; AID 422, 2006; in the data active = inhibition above about 30%
Target sequence (P61981 whole entry, looked up): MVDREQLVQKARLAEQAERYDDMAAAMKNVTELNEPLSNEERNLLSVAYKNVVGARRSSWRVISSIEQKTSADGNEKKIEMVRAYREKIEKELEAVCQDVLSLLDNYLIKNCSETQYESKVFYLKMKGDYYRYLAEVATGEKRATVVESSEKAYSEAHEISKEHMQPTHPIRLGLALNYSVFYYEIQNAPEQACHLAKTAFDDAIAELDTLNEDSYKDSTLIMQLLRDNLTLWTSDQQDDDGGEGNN
Each line names hits and unclear results; the compound was inactive in the other large screens.

CC(=O)N1c2ccc(S(=O)(=O)CCC(=O)Nc3ccc(C)c(C)c3)cc2CC1C (stereo unspecified)	none
Cc1c(C(=O)NCc2ccco2)oc2ccc(S(=O)(=O)N3CCOCC3)cc12	none
COc1cccc2c1C(=O)c1c(O)c3c(c(O)c1C2=O)C[C@@](O)(C(C)=O)C[C@@H]3O[C@H]1C[C@H](N)[C@H](O)[C@H](C)O1	none
CC(=O)Nc1nc(C)c(-c2csc(NCc3ccccc3)n2)s1	none
Cc1ncc(CO)c2cc(C(=O)Nc3ccc(C#N)cc3)c(=N)oc12	none
Cc1nc2nc(Cc3ccccc3)[nH]n2c(=O)c1Cc1ccccc1	14-3-3g Raf 50
CCS(=O)(=O)N1N=C(c2ccc(NS(C)(=O)=O)cc2)CC1c1ccc(F)cc1 (stereo unspecified)	14-3-3g Raf 92
O=C(O)c1ccc2c(c1)C1C=CCC1C(c1ccccn1)N2 (stereo unspecified)	14-3-3g Raf 62.2
CCOC(=O)c1c(NC(=O)c2cccc(F)c2)sc2c1CCC(C(C)(C)C)C2 (stereo unspecified)	none
O=C(c1ccccc1O)N1N=C(C(F)(F)F)CC1(O)c1ccc(F)cc1 (stereo unspecified)	none
CCOC(=O)c1c(NC(=O)C2CC2)sc(C(=O)Nc2ccc(C)cc2C)c1C	none
Cc1cc(C)cc(N2C(=O)CSC2c2ccc(Br)cc2)c1 (stereo unspecified)	none
CNc1ccc(OC)c2c1C(=O)c1ccccc1C2=O	none
O=c1[nH]cc(NCCO)c(=O)[nH]1	14-3-3g Raf 31
Oc1ccc2ccccc2c1C=Nc1nc2c(s1)CCCC2	14-3-3g Raf 36.1
Cc1c(C(=O)NCc2cccs2)oc2ccc(S(=O)(=O)N3CCOCC3)cc12	none
CCCc1ccc(O)c(N=Cc2cc(Br)cc(OC)c2O)c1	14-3-3g Raf 85.4
COC(=O)C1=C(C)N(C)C(C)=C(C(=O)OC)C1c1ccsc1	none
CCOC(=O)c1cc2cc3ccc(Cl)cc3nc2o1	none
COc1cc(-c2nc(Nc3ccc(C)cc3Br)c3ccccc3n2)cc(OC)c1OC	none
O=C1c2ccc([N+](=O)[O-])cc2C(=O)N1c1ccc(Oc2ccccc2)cc1	none
O=C(C[n+]1cccc(Br)c1)c1ccccc1	none
CC(=O)N1c2ccccc2NC2=C(C(=O)CC(c3ccccc3F)C2)C1c1ccc(C)cc1 (stereo unspecified)	none
CCc1ccc(S(=O)(=O)N=C2C=C(Nc3ccc(C(=O)OC)cc3)C(=O)c3ccccc32)cc1	14-3-3g Raf 32.5
CS(=O)(=O)Nc1ccc(C2=NN(S(C)(=O)=O)C(c3ccc(F)cc3)C2)cc1 (stereo unspecified)	none
Cc1[nH]c(=O)[nH]c(=O)c1NCCO	none
O=C(CN1CCCCC1)N1CCN(C(=O)c2ccccc2)C1	none
CC(C)(C)C(=O)Nc1nnc(C23CC4CC(CC(C4)C2)C3)s1	none
COc1ccc(C(=O)CSc2nccn2C)cc1OC	none
CCN1C2=C(C(=O)CC(C)(C)C2)C(c2ccc(O)cc2)C2=C1CC(C)(C)CC2=O	14-3-3g Raf 102
COc1ccc(C2CC(=O)c3c([nH]c(C(=O)OCC(C)C)c3C)C2)cc1 (stereo unspecified)	none
Cc1nc2c(C(=O)NC3CC3)cnn2c(C)c1Cc1ccccc1F	none
Cc1nnc(-c2ccccc2)nn1	14-3-3g Raf 86
CN(C)c1ccc(NC(=O)CCCOc2ccc(Cl)cc2)cc1	none
Cc1ccc(-c2cc(C(=O)NCc3ccccc3)c3ccccc3n2)cc1C	none
Oc1ccc2ccccc2c1C=Nc1cccc2ccccc12	none
Nc1nc(N)nc(-c2ccccc2)n1	none
CC1=C(C(=O)OCCc2ccccc2)C(c2ccc(C)s2)NC(=O)N1 (stereo unspecified)	none
CSc1ccc(-c2nc(CSCC(=O)N3CCCC3)c(C)o2)cc1	none
c1ccc(CSc2nnc3c(n2)-c2cccc4cccc-3c24)cc1	none
Cn1nnc2cc(C(=O)Nc3cccnc3)ccc21	none
COc1cc(NCCCC(C)N)c2ncccc2c1 (stereo unspecified)	14-3-3g Raf 69.8
CC(=O)N1c2ccc(S(=O)(=O)CCC(=O)Nc3cc(C)ccc3C)cc2CC1C (stereo unspecified)	14-3-3g Raf 34.2
COc1cccc(C2C(C(=O)OC3CCCC3)=C(C)NC3=C2C(=O)CC(c2cccs2)C3)c1 (stereo unspecified)	none
COc1cc(OC)c(NC(=O)c2sc3ncnc(N4CCN(c5ccccc5OC)CC4)c3c2C)cc1Cl	none
COc1ccccc1Nc1nc(C2(C)CC3(CC(C)(C)OC3=O)C(=O)O2)cs1 (stereo unspecified)	none
c1ccc(-c2nnc(-c3ccccc3)o2)cc1	none
O=C(Nc1cc2c3c(c1)C1CCCC1CN3CC1CCCC21)c1ccccc1F (stereo unspecified)	none
COc1ccccc1N=c1oc2ccccc2cc1C(=O)Nc1ccc(F)cc1	none
CC1(C)CC(=O)C2=C(C1)N(Cc1ccccc1)C1=C(C(=O)CC(C)(C)C1)C2c1ccc(O)cc1	none
c1ccc(SCCN2CCOCC2)cc1	none
CC1CCC2C(=O)N(c3ccc(N(C)Cc4ccccc4)c([N+](=O)[O-])c3)C(=O)C2C1 (stereo unspecified)	14-3-3g Raf 37.8
Cc1ccc(C)c(NC(=O)CSc2nc3c(c(=O)n2-c2ccccc2)SCC3)c1	none
CCOc1ccccc1NC(=O)CCS(=O)(=O)c1ccc(Br)s1	none
Brc1ccc(C=Nc2nc3c(s2)CCCC3)cc1	none
CCOC(=O)C1Nc2ccc(C(=O)O)cc2C2C=CCC12 (stereo unspecified)	none
CC(C)(C)C(=O)Nc1c[nH]c(=O)[nH]c1=O	none
Cc1cccc(C2Nc3ccccc3-c3nnc(SCc4ccccc4F)nc3O2)n1 (stereo unspecified)	none
Cc1c(C(=O)NCc2ccccn2)oc2ccc(S(=O)(=O)N3CCC(C)CC3)cc12	14-3-3g Raf 62.7
c1ccc(COCCOCCN2CCOCCOCCOCCOCCOCC2)cc1	14-3-3g Raf 119
COc1ccc(C(C)(C#N)CC#N)cc1 (stereo unspecified)	none
CCn1c(CSc2nccn2C)nc2cc(C(=O)O)ccc21	14-3-3g Raf 57
Cc1cccn2cc(-c3cccc(NC(=O)c4cc5ccccc5oc4=O)c3)nc12	none
O=C(Nc1cccnc1)c1cccnc1	none
Oc1ccccc1-c1nc(N2CCOCC2)c2ccccc2n1	none
CCCCCCSc1nnc2c(n1)OC(c1ccsc1)Nc1ccccc1-2 (stereo unspecified)	none
COc1cccc(CNc2cccc3cccnc23)c1O	none
Cc1cc(C)c(C#N)c(Nc2ccc(Cl)cc2)n1	none
O=C(O)c1ccc2c(c1)C1C=CCC1C(c1ccncc1)N2 (stereo unspecified)	none
Cc1cccc(NC(=O)c2cc(S(=O)(=O)N3CC(C)CC(C)C3)ccc2F)c1C (stereo unspecified)	none
CC(=O)Oc1ccccc1N1C(=O)c2ccccc2C1=O	none
Cc1nc2nc(Cc3ccccc3)[nH]n2c(=O)c1Cl	none
Cc1c(C(=O)NCc2ccccn2)oc2ccc(S(=O)(=O)N3CC(C)CC(C)C3)cc12 (stereo unspecified)	none
Cc1[nH]nc2c1C(c1ccc(Br)cc1)C1=C(CC(C)(C)CC1=O)N2 (stereo unspecified)	none
CCc1ccc(NC(=O)c2ccc(F)c(S(=O)(=O)NC(C)CC)c2)cc1 (stereo unspecified)	none
CC(C)(C)c1ccc(OCC(=O)Nc2ccc3nn(-c4ccc(Cl)cc4)nc3c2)cc1	none
CCCOC(=O)c1sc2nc3c(c(-c4ccco4)c2c1N)CCCC3	none
COc1ccc(-n2c(C=Cc3cccc4ccccc34)nc3ccccc3c2=O)cc1OC	none
